# Test results reported in the supplement of paper PMC11732987, “Enantioselective OTUD7B fragment discovery through chemoproteomics screening and high-throughput optimisation” (Communications Chemistry, 2025).
# A number with no mark means an inactive call.
# What was measured:
# Experiment in all cases: log2 ratio of Biotin-Ahx-Ub-VS probe labelling (fragment/DMSO); higher = less target engagement (more negative = stronger competition), active = hit call of the paper (q ≤ 0.05, log2 ratio ≤ -1)
# Details in all cases: compound concentration: 200 uM; treatment time: 3 h
# [1] = target: T1, USP19 (UniProt O94966)
# T1 sequence (whole entry): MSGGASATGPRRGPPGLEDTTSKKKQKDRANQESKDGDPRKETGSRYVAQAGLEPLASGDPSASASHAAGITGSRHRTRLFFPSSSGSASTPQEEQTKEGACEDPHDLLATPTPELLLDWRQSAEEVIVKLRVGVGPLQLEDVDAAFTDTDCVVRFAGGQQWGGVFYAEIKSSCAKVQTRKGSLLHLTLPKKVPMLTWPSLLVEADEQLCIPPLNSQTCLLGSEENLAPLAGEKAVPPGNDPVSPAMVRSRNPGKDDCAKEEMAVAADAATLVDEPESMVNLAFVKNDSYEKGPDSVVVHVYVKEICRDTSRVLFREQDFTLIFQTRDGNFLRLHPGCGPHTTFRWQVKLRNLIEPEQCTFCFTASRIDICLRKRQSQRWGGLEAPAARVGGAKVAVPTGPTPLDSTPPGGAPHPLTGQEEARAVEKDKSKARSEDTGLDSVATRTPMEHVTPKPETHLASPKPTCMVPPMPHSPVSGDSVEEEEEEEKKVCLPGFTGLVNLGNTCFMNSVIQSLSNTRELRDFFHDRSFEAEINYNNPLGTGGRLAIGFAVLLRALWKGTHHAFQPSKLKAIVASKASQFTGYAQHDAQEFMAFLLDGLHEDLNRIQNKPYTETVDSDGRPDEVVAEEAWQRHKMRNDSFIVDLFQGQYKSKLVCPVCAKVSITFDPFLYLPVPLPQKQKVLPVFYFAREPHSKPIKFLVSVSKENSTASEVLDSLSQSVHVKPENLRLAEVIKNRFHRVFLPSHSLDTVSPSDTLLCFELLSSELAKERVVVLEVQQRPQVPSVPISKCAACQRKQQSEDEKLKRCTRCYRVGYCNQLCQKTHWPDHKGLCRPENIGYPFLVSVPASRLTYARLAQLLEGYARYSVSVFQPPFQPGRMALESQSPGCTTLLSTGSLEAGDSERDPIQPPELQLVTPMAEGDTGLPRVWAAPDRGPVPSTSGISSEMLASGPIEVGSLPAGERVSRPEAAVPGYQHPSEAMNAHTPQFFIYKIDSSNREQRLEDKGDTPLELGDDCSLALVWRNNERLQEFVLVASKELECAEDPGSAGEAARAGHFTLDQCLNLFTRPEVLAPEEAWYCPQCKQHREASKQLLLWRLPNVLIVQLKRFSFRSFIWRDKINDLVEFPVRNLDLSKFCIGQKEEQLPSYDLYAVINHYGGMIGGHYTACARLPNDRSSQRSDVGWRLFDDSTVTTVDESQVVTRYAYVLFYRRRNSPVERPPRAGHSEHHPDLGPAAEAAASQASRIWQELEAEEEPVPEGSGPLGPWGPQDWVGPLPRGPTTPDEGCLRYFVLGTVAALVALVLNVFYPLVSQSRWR
# In short: (§1)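 HEK293T lysate (495 µg per sample, in Tris/CHAPS/IGEPAL buffer with protease inhibitors) was exposed in triplicate for 3 h to fragment at 200 µM or to vehicle, then to Biotin-Ahx-Ub-VS at 0.5 µM final for 1 h. Labelled DUBs were enriched on NeutrAvidin, digested with LysC and trypsin, and analysed by diaPASEF LC-MS/MS. Spectronaut label-free quantities were normalised to the global median, and values are average log2 ratios of fragment over vehicle from an unpaired t-test. Only proteins with ≥2 unique peptides were used.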
# [2] = target: USP24 (UniProt Q9UPU5)
# In short: as §1
# [3] = target: T2, USP25 (UniProt Q9UHP3)
# T2 sequence (whole entry): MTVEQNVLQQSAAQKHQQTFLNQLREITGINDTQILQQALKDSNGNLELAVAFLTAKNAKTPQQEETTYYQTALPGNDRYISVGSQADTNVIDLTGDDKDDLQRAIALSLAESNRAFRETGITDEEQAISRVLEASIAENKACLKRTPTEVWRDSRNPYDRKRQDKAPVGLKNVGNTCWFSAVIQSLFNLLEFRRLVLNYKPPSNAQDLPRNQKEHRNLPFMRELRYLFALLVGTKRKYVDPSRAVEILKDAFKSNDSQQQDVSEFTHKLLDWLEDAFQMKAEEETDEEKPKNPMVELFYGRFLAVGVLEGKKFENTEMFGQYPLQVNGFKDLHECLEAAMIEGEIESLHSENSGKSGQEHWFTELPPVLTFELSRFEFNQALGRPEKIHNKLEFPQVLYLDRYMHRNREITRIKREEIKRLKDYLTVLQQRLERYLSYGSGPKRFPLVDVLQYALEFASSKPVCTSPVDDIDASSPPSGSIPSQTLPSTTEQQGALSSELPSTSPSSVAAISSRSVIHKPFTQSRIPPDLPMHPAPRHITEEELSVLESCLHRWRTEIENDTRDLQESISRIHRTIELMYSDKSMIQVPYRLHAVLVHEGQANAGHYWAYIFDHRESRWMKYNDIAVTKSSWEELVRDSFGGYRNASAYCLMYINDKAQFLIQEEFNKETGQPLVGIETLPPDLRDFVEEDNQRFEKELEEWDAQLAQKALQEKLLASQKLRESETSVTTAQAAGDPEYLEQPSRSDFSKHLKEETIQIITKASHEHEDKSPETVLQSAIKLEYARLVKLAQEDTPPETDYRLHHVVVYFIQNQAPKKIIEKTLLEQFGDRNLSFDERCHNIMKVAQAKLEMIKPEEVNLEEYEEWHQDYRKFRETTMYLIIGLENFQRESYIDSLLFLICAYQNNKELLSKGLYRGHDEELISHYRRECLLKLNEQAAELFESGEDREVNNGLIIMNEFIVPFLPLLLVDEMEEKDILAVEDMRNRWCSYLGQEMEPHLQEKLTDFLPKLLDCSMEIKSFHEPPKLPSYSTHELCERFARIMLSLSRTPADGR
# In short: as §1
# [4] = target: T3, USP28 (UniProt Q96RU2)
# T3 sequence (whole entry): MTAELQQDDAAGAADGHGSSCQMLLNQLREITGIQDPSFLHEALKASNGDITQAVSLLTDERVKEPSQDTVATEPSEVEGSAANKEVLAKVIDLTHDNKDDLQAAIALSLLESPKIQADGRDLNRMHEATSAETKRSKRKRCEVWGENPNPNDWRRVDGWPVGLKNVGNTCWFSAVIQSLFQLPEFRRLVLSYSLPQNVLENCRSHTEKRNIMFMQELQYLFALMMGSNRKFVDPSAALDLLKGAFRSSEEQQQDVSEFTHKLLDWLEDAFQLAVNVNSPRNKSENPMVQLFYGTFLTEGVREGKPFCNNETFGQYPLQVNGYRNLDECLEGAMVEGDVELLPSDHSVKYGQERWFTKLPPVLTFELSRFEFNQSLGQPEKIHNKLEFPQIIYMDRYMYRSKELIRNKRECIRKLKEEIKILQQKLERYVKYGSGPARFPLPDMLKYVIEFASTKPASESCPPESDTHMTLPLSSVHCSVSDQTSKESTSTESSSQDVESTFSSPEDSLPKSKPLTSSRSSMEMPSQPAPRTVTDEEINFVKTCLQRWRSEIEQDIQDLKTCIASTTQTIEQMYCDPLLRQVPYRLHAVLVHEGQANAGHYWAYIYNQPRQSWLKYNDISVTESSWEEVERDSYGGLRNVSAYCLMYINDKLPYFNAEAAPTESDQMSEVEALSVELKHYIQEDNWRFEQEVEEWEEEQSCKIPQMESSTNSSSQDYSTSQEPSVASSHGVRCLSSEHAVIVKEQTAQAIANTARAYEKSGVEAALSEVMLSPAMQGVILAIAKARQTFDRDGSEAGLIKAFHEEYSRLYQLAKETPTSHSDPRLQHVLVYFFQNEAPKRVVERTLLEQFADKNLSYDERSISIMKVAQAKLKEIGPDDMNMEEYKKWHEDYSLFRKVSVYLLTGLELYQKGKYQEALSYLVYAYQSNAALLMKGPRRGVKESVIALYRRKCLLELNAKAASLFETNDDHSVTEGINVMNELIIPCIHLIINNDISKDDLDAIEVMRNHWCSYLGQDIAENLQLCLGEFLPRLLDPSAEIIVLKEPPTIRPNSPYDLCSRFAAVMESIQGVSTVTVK
# In short: as §1
# USP24, sequence (Q9UPU5 whole entry): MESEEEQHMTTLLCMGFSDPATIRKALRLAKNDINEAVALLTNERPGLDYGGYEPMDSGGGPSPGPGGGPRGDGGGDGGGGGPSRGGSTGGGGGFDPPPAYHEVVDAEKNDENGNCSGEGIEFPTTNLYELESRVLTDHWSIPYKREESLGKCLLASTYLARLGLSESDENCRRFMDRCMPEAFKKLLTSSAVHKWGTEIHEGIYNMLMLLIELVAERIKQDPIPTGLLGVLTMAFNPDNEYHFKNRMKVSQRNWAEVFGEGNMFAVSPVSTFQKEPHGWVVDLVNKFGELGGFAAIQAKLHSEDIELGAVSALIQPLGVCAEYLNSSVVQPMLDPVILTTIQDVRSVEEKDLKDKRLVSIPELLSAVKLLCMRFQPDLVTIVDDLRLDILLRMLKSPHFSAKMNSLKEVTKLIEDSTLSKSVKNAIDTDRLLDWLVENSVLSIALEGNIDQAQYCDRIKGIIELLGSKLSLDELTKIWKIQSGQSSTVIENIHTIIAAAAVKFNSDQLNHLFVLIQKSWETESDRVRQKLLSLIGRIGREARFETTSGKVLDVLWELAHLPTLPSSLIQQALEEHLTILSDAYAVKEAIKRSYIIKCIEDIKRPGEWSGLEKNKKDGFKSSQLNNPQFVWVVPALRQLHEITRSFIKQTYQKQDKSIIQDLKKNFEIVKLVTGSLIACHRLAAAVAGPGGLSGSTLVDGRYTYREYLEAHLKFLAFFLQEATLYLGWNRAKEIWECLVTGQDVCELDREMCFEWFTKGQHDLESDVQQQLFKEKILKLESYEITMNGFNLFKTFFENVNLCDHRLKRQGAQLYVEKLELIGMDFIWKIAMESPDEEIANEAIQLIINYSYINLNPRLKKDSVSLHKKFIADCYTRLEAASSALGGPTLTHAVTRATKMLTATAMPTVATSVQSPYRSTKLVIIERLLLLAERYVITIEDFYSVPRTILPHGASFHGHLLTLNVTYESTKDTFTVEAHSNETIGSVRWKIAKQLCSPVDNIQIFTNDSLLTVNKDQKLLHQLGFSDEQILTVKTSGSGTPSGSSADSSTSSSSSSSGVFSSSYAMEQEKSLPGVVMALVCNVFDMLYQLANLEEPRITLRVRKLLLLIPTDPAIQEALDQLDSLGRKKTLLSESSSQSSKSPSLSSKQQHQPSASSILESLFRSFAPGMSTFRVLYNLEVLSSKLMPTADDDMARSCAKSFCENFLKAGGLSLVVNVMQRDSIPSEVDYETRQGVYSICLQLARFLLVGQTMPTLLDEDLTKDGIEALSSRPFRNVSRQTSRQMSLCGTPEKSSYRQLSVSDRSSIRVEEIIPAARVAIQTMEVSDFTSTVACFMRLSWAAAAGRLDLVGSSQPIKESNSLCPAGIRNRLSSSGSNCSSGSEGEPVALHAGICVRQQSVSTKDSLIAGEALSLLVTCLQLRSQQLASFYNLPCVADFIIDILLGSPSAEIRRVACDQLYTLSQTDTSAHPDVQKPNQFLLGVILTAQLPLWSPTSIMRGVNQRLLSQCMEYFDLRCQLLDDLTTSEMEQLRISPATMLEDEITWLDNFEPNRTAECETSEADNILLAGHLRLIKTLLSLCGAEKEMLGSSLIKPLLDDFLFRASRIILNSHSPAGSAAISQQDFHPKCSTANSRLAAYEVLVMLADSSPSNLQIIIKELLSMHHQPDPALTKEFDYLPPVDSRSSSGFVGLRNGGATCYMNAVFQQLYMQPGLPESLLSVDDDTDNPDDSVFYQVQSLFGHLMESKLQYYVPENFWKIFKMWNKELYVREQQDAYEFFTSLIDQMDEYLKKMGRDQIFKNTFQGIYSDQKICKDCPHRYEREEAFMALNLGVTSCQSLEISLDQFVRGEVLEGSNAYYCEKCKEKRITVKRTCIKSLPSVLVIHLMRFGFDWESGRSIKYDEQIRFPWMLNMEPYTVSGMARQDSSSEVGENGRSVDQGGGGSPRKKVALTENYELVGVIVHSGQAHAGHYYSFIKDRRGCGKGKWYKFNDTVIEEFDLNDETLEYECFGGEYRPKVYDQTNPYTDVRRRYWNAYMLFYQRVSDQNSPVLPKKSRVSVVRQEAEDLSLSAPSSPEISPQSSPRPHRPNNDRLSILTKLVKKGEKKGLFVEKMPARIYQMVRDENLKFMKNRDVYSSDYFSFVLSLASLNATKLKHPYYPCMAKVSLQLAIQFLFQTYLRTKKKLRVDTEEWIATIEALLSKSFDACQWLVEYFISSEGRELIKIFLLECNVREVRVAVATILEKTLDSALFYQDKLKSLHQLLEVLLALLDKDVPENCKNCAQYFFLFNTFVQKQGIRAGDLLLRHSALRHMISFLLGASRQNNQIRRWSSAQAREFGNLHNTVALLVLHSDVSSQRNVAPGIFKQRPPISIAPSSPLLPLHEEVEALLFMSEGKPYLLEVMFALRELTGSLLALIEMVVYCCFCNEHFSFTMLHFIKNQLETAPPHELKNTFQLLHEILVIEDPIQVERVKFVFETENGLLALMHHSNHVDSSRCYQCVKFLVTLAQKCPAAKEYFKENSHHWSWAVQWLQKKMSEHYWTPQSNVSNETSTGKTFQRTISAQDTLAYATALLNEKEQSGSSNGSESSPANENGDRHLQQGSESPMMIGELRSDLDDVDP
smiles,measurement,setting,value
O=C(CCl)Nc1cc(Cl)ccc1-n1cncn1,log2 ratio of Biotin-Ahx-Ub-VS probe labelling,[1],-0.987
same,log2 ratio of Biotin-Ahx-Ub-VS probe labelling,[2],-1.34 (active)
same,log2 ratio of Biotin-Ahx-Ub-VS probe labelling,[3],-1.65 (active)
same,log2 ratio of Biotin-Ahx-Ub-VS probe labelling,[4],-2.34 (active)
